About 79,000 compounds went through this panel and 15% of them were active in at least one assay; those are over-represented in the sample as a whole. Unmarked numbers belong to inactive results. Activity calls are given as the source filed them. Rule as the data show it: active = growth inhibition above about 70%; inactive = the rest.
Tests used:
[1] = NCI Yeast Anticancer Drug Screen. Data for the wt1 strain (AID 149);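 also: 0% = growth of vehicle-treated wt1 cultures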; conditions: S. cerevisiae wt1 strain (SPY 50644) growth inhibition, stronger effect = higher value
Outline: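 Readout: yeast growth inhibition, normalised to vehicle controls, in the wt1 strain exposed to test compounds.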

[2] = NCI Yeast Anticancer Drug Screen. Data for the rad50EPP+ strain (AID 151);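 also: 0% = growth of vehicle-treated control cultures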; conditions: S. cerevisiae rad50 mutant strain, stronger effect = higher value
Outline: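 Read-out is yeast growth inhibition relative to vehicle; cells used were the rad50EPP+ strain.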

[3] = NCI Yeast Anticancer Drug Screen. Data for the mgt1 strain (AID 153); conditions: S. cerevisiae mgt1 mutant growth inhibition, stronger effect = higher value
Outline: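 Measured: inhibition of mgt1 yeast growth by compound, normalized to vehicle-treated cultures.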

[4] = NCI Yeast Anticancer Drug Screen. Data for the rad50 strain (AID 155);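 also: 0% = growth of vehicle-only cultures of the same strain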; conditions: S. cerevisiae rad50 strain growth inhibition, stronger effect = higher value
Outline: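 Compounds were tested on a yeast strain with an engineered DNA damage repair alteration; the reported value is growth inhibition normalised to vehicle treatment.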

[5] = NCI Yeast Anticancer Drug Screen. Data for the mec2-1 strain (AID 157); conditions: S. cerevisiae mec2-1 strain, stronger effect = higher value
Outline: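 Using mec2-1 yeast: add compound, measure growth, express inhibition versus vehicle-treated cultures.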

[6] = NCI Yeast Anticancer Drug Screen. Data for the rad14 strain (AID 159);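 also: 0% = growth of vehicle-treated control cultures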; conditions: S. cerevisiae rad14 strain growth inhibition, stronger effect = higher value
Outline: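 Compound-treated yeast with a defined DNA-repair lesion; growth inhibition normalised to vehicle-treated cultures.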

[7] = NCI Yeast Anticancer Drug Screen. Data for the sgs1 mgt1 strain (AID 161);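 also: 0% = growth of cultures given vehicle only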; conditions: S. cerevisiae sgs1 mgt1 strain, stronger effect = higher value
Outline: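 This yeast growth screen uses a strain with defined DNA-repair lesions; compound-treated growth is compared with vehicle-treated growth.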

[8] = NCI Yeast Anticancer Drug Screen. Data for the CLN2oe strain (AID 163);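 also: 0% = growth of vehicle-only control cultures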; conditions: S. cerevisiae CLN2oe strain, stronger effect = higher value
Outline: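 Whole-cell yeast growth assay. A strain engineered for altered cell-cycle control received compound, and inhibition relative to vehicle-treated cultures was recorded.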

[9] = NCI Yeast Anticancer Drug Screen. Data for the cln2 rad14 strain (AID 165);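 also: 0% = growth equal to vehicle treated cultures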; conditions: S. cerevisiae cln2 rad14 strain, stronger effect = higher value
Outline: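 Yeast strain cln2 rad14, bearing defects in cell cycle control and DNA repair, serves as the test system; values reflect growth inhibition compared with vehicle.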

[10] = NCI Yeast Anticancer Drug Screen. Data for the bub3 strain (AID 167); conditions: S. cerevisiae bub3 mutant strain, stronger effect = higher value
Outline: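 Growth of a checkpoint-deficient yeast mutant is measured after compound exposure. Values represent inhibition relative to vehicle.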

[11] = NCI Yeast Anticancer Drug Screen. Data for the wt2 strain (AID 169);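 also: 0% = growth of vehicle-treated yeast cultures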; conditions: S. cerevisiae wt2 strain growth inhibition, stronger effect = higher value
Outline: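 Treated yeast vs. vehicle-treated yeast: growth inhibition determined.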

[12] = NCI Yeast Anticancer Drug Screen. Data for the mlh1 strain (AID 171);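 also: 0% = growth of vehicle-treated control cultures of the same strain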; conditions: S. cerevisiae mlh1 strain growth inhibition, stronger effect = higher value
Outline: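 A yeast strain with a defined genetic lesion serves as the test organism. Cultures receive compound or vehicle, and growth is measured.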

[13] = NCI Yeast Anticancer Drug Screen. Data for the sgs1 strain (AID 173);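 also: 0% = growth of vehicle-only control cultures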; conditions: S. cerevisiae sgs1 mutant, stronger effect = higher value
Outline: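 A genetically defined yeast mutant is incubated with the test compound, and its growth is compared to that of the same strain given vehicle.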

[14] = NCI Yeast Anticancer Drug Screen. Data for the mlh1 rad18 strain (AID 175); conditions: S. cerevisiae mlh1 rad18 strain growth inhibition, stronger effect = higher value
Outline: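 Steps: expose repair-defective yeast to compound; measure growth; express inhibition against vehicle-treated controls.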

[15] = NCI Yeast Anticancer Drug Screen. Data for the rad18 strain (AID 177); conditions: S. cerevisiae rad18 mutant growth inhibition, stronger effect = higher value
Outline: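 Measured value is growth inhibition of a yeast strain bearing a DNA repair alteration, referenced to vehicle-treated cells.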

[16] = at 5.0 µM (retest, dose inferred, filed as 0.5)
[17] = at 50.0 µM (retest, dose inferred, filed as 5.0)

**Q.** For `CN(C)CCNC(=O)c1cccc2nc3c4ccccc4c4ccccc4c3nc12`, which growth inhibition ([1]; at 1.2 µM) is on record?
**A.** The growth inhibition was -1%.

**Q.** What about the growth inhibition ([1]; at 3.7 µM) of the same compound?
**A.** Its growth inhibition is 2%.

**Q.** What about the growth inhibition ([1]; at 11.0 µM) of the same compound?
**A.** The growth inhibition was 28%.

**Q.** And the growth inhibition ([1]; at 33.0 µM)?
**A.** Its growth inhibition is 97% (active).

**Q.** And the growth inhibition ([1]; at 100.0 µM)?
**A.** Its growth inhibition is 95% (active).

**Q.** What about the growth inhibition ([2]; at 1.2 µM) of the same compound?
**A.** Its growth inhibition is 6%.

**Q.** What about the growth inhibition ([2]; at 3.7 µM) of the same compound?
**A.** Its growth inhibition is 25%.

**Q.** What about the growth inhibition ([2]; at 11.0 µM) of the same compound?
**A.** The growth inhibition was 90% (active).

**Q.** What about the growth inhibition ([2]; at 33.0 µM) of the same compound?
**A.** The growth inhibition was 96% (active).

**Q.** What about the growth inhibition ([2]; at 100.0 µM) of the same compound?
**A.** The growth inhibition was 93% (active).

**Q.** And the growth inhibition ([3]; at 1.2 µM)?
**A.** The growth inhibition was 1%.

**Q.** And the growth inhibition ([3]; at 3.7 µM)?
**A.** Its growth inhibition is 1%.

**Q.** What about the growth inhibition ([3]; at 11.0 µM) of the same compound?
**A.** Its growth inhibition is 43%.

**Q.** And the growth inhibition ([3]; at 33.0 µM)?
**A.** Its growth inhibition is 99% (active).

**Q.** What about the growth inhibition ([3]; at 100.0 µM) of the same compound?
**A.** The growth inhibition was 95% (active).

**Q.** And the growth inhibition ([4]; at 1.2 µM)?
**A.** The growth inhibition was -9%.

**Q.** And the growth inhibition ([4]; at 3.7 µM)?
**A.** The growth inhibition was -24%.

**Q.** And the growth inhibition [4, 16]?
**A.** Its growth inhibition is 65%.

**Q.** What about the growth inhibition ([4]; at 11.0 µM) of the same compound?
**A.** The growth inhibition was 98% (active).

**Q.** And the growth inhibition ([4]; at 33.0 µM)?
**A.** Its growth inhibition is 98% (active).

**Q.** And the growth inhibition [4, 17]?
**A.** Its growth inhibition is 96% (active).

**Q.** What about the growth inhibition ([4]; at 50.0 µM) of the same compound?
**A.** Its growth inhibition is 96.7% (active).

**Q.** What about the growth inhibition ([4]; at 100.0 µM) of the same compound?
**A.** Its growth inhibition is 91% (active).

**Q.** What about the growth inhibition ([5]; at 1.2 µM) of the same compound?
**A.** Its growth inhibition is 0%.

**Q.** What about the growth inhibition ([5]; at 3.7 µM) of the same compound?
**A.** The growth inhibition was 1%.

**Q.** What about the growth inhibition [5, 16] of the same compound?
**A.** Its growth inhibition is 8%.

**Q.** What about the growth inhibition ([5]; at 11.0 µM) of the same compound?
**A.** Its growth inhibition is 35%.

**Q.** And the growth inhibition ([5]; at 33.0 µM)?
**A.** Its growth inhibition is 99% (active).

**Q.** And the growth inhibition [5, 17]?
**A.** The growth inhibition was 96% (active).

**Q.** What about the growth inhibition ([5]; at 50.0 µM) of the same compound?
**A.** The growth inhibition was 95.8% (active).

**Q.** What about the growth inhibition ([5]; at 100.0 µM) of the same compound?
**A.** Its growth inhibition is 94% (active).

**Q.** What about the growth inhibition ([6]; at 1.2 µM) of the same compound?
**A.** Its growth inhibition is 3%.

**Q.** What about the growth inhibition ([6]; at 3.7 µM) of the same compound?
**A.** The growth inhibition was 8%.

**Q.** What about the growth inhibition ([6]; at 11.0 µM) of the same compound?
**A.** Its growth inhibition is 67%.

**Q.** And the growth inhibition ([6]; at 33.0 µM)?
**A.** The growth inhibition was 98% (active).

**Q.** What about the growth inhibition ([6]; at 100.0 µM) of the same compound?
**A.** The growth inhibition was 95% (active).

**Q.** And the growth inhibition [7, 16]?
**A.** Its growth inhibition is 17%.

**Q.** And the growth inhibition [7, 17]?
**A.** Its growth inhibition is 97% (active).

**Q.** What about the growth inhibition ([7]; at 50.0 µM) of the same compound?
**A.** Its growth inhibition is 96.2% (active).

**Q.** And the growth inhibition ([8]; at 1.2 µM)?
**A.** The growth inhibition was 0%.

**Q.** What about the growth inhibition ([8]; at 3.7 µM) of the same compound?
**A.** Its growth inhibition is -3%.

**Q.** What about the growth inhibition ([8]; at 11.0 µM) of the same compound?
**A.** Its growth inhibition is 29%.

**Q.** And the growth inhibition ([8]; at 33.0 µM)?
**A.** The growth inhibition was 97% (active).

**Q.** And the growth inhibition ([8]; at 100.0 µM)?
**A.** Its growth inhibition is 92% (active).

**Q.** What about the growth inhibition [9, 16] of the same compound?
**A.** The growth inhibition was 18%.

**Q.** What about the growth inhibition [9, 17] of the same compound?
**A.** The growth inhibition was 95% (active).

**Q.** What about the growth inhibition ([9]; at 50.0 µM) of the same compound?
**A.** Its growth inhibition is 95% (active).

**Q.** What about the growth inhibition ([10]; at 1.2 µM) of the same compound?
**A.** Its growth inhibition is -1%.

**Q.** What about the growth inhibition ([10]; at 3.7 µM) of the same compound?
**A.** The growth inhibition was 2%.

**Q.** What about the growth inhibition [10, 16] of the same compound?
**A.** Its growth inhibition is 7%.

**Q.** What about the growth inhibition ([10]; at 11.0 µM) of the same compound?
**A.** The growth inhibition was 93% (active).

**Q.** What about the growth inhibition ([10]; at 33.0 µM) of the same compound?
**A.** Its growth inhibition is 97% (active).

**Q.** And the growth inhibition [10, 17]?
**A.** Its growth inhibition is 96% (active).

**Q.** And the growth inhibition ([10]; at 50.0 µM)?
**A.** Its growth inhibition is 95.4% (active).

**Q.** What about the growth inhibition ([10]; at 100.0 µM) of the same compound?
**A.** Its growth inhibition is 92% (active).

**Q.** What about the growth inhibition ([11]; at 1.2 µM) of the same compound?
**A.** Its growth inhibition is 1%.

**Q.** And the growth inhibition ([11]; at 3.7 µM)?
**A.** The growth inhibition was 9%.

**Q.** What about the growth inhibition ([11]; at 11.0 µM) of the same compound?
**A.** The growth inhibition was 29%.

**Q.** And the growth inhibition ([11]; at 33.0 µM)?
**A.** Its growth inhibition is 97% (active).

**Q.** And the growth inhibition ([11]; at 100.0 µM)?
**A.** Its growth inhibition is 94% (active).

**Q.** What about the growth inhibition ([12]; at 1.2 µM) of the same compound?
**A.** Its growth inhibition is 1%.

**Q.** What about the growth inhibition ([12]; at 3.7 µM) of the same compound?
**A.** The growth inhibition was 2%.

**Q.** And the growth inhibition ([12]; at 11.0 µM)?
**A.** The growth inhibition was 53%.

**Q.** And the growth inhibition ([12]; at 33.0 µM)?
**A.** The growth inhibition was 98% (active).

**Q.** And the growth inhibition ([12]; at 100.0 µM)?
**A.** Its growth inhibition is 94% (active).

**Q.** And the growth inhibition ([13]; at 1.2 µM)?
**A.** Its growth inhibition is 1%.

**Q.** And the growth inhibition ([13]; at 3.7 µM)?
**A.** Its growth inhibition is 4%.

**Q.** And the growth inhibition ([13]; at 11.0 µM)?
**A.** Its growth inhibition is 73% (active).

**Q.** And the growth inhibition ([13]; at 33.0 µM)?
**A.** The growth inhibition was 98% (active).

**Q.** And the growth inhibition ([13]; at 100.0 µM)?
**A.** The growth inhibition was 95% (active).

**Q.** And the growth inhibition [14, 16]?
**A.** Its growth inhibition is 40%.

**Q.** And the growth inhibition [14, 17]?
**A.** Its growth inhibition is 97% (active).

**Q.** And the growth inhibition ([14]; at 50.0 µM)?
**A.** The growth inhibition was 95.2% (active).

**Q.** What about the growth inhibition ([15]; at 1.2 µM) of the same compound?
**A.** The growth inhibition was 5%.

**Q.** What about the growth inhibition ([15]; at 3.7 µM) of the same compound?
**A.** Its growth inhibition is 11%.

**Q.** And the growth inhibition ([15]; at 11.0 µM)?
**A.** Its growth inhibition is 72% (active).

**Q.** And the growth inhibition ([15]; at 33.0 µM)?
**A.** The growth inhibition was 98% (active).

**Q.** What about the growth inhibition ([15]; at 100.0 µM) of the same compound?
**A.** Its growth inhibition is 93% (active).

Reference: PubChem BioAssay (NCI)
